The values below come from PubChem BioAssay (NCI).

What all share (assay): NCI-60 one-dose screen, 48 h (100 = growth as untreated, 0 = no growth, -100 = all killed)
Holding throughout (details): 10 µM unless noted

The subject of assay [1] is SK-MEL-2 melanoma.
The subject of assay [2] is EKVX NSCLC.
Assay [3] concerns UO-31 renal.
In assay [4] the test system is TK-10 renal.
The test system of assay [5] is ACHN renal.
Assay [6] deals with CAKI-1 renal.
Assay [7] relates to A498 renal.
Assay [8] deals with CCRF-CEM leukemia.
In assay [9] the test system is MOLT-4 leukemia.
Assay [10] deals with SN12C renal.

Structures are written as SMILES. This is part of a sample that, as a whole, favours compounds with a hit. Of some 83,000 tested, about 20% had one in any assay.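 Values shown are percent growth following 48 h exposure of cells in 96-well plates to a single concentration of compound; below 10 was considered active.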 Values without a mark were called inactive. Active and inactive are the calls of the source.

Turning to `O=S(=O)(NCCNc1nccc(-n2cnc3ccccc32)n1)c1ccc(C(F)(F)F)cc1`, the growth is 67.8% in assay [1]; 34.7% in [2]; 39.9% in [3]; 63.4% in [4]; 60.8% in assay [5]; 43.1% in [6]. The growth in assay [7] is 56.6%; in [8], 57.6%; in [9], 45.2%.

For the compound `COc1c(N2CC3CCCNC3C2)c(F)cc2c(=O)c(C(=O)N/N=C/c3ccc(F)cc3)cn(C3CC3)c12` (stereo not given), the growth in assay [1] was 100%; in assay [2] it was 90%; in assay [10], 88.4%; in [4] it was 101%; in [5], 104%; in assay [6] it was 87.7%. For the same compound, the growth in assay [7] is 59.9%; in assay [8], 63.8%; in [9], 63.1%.

On to `O=C(CNc1nc(-c2cccc([N+](=O)[O-])c2)cs1)Nc1cccc(Cl)c1`, for which the growth is 107% in assay [1]; 89.2% in assay [2]; 99.4% in [10]; 149% in assay [4]; 101% in assay [5]; 106% in assay [6]. In addition, the growth is 93% in assay [7] and 101% in [9].

For the compound `CC(=O)N1C(=S)NC(=O)C1CC(C)C` (stereo not given), the growth in assay [1] was 102%; in assay [2] it was 102%; in [10], 101%; in [3], 93.2%; in assay [4], 100%; in assay [6] it was 96.3%. Moreover, the growth in [7] was 109%; in assay [9], 105%.

`CCc1cccc(NC(=O)CNc2cc(S(=O)(=O)N(C)C)cc(C)c2C)c1`: the growth is 102% in assay [1]; 50.7% in [2]; 69.4% in [10]; 65% in [4]; 91.3% in [5]; 50.5% in assay [6]. In addition, the growth in assay [7] is 35.5%; in [9], 82.4%.

As to `Cc1ccc(NC(=O)c2ccc(CN3CCN(C)CC3)cc2)cc1Oc1ccc(-c2[nH]nc3ncnc(N)c23)cc1`, the growth in assay [1] is 103%; in assay [2], 107%; in assay [10] it was 96.4%; in assay [4], 110%; in assay [5] it was 101%; in assay [6], 92.5%. Besides, the growth in [7] was 94.3%; in assay [8], 59.5%; in assay [9] it was 71.7%.

Turning to `CC(Nc1c(C#N)cnc2ccc(-c3cnc(N)nc3)cc12)c1ccccc1` (stereo not given), the growth in assay [1] was 2.77% (active); in assay [2] it was 0.82% (active); in assay [10], 14.7%; in assay [4], -20.7% (active); in assay [5], 14.6%; in [6], 1.74% (active). Further, the growth in assay [7] was -38.6% (active); in assay [8], 19.1%; in assay [9], 2.96% (active).

For the compound `O=C(CN1CCN(c2cc(=O)n(-c3ccccc3)c3ccccc23)CC1)Nc1nc(-c2ccccc2)cs1`, the growth was 88.9% in [1]; 45.5% in [2]; 82.1% in assay [10]; 97.7% in assay [4]; 63.8% in assay [5]; 61.4% in assay [6]. The growth was 66.2% in assay [7], 39.6% in assay [8] and 17.8% in [9].

As to `Cc1ccc(NC(=S)NNC(=S)Nc2ccc(C)cc2)cc1`, the growth is 109% in assay [1]; 94.5% in assay [2]; 89.9% in [3]; 109% in assay [4]; 105% in assay [5]; 102% in [6]. In addition, the growth in [7] was 84.1%; in [8] it was 95.6%; in [9] it was 97.5%.

Turning to `N#Cc1c(NC(=O)c2cccc(C(F)(F)F)c2F)sc2c1CCC(=O)C2`, the growth was 5.28% (active) in [1]; 5.47% (active) in assay [2]; 7.61% (active) in assay [10]; 24.1% in assay [4]; -95.5% (active) in assay [5]; -83.5% (active) in [6]. Also, the growth in assay [7] is -8.37% (active); in assay [8] it was 7.8% (active); in assay [9], -0.731% (active).

As for `O=C(Nc1ccc(Br)cc1)Nc1nc2ccc([N+](=O)[O-])cc2s1`, the growth in assay [1] was -22.7% (active); in [2], 9.52% (active); in assay [10], 4.21% (active); in [4] it was -2.48% (active); in [5] it was 3.61% (active); in assay [6], -2.25% (active). The growth is 10.9% in assay [8] and 3.2% (active) in [9].

Regarding `CCN1CCN(Cc2ccc(C(=O)Nc3ccc(C)c(Oc4ccc(-c5[nH]nc6ncnc(N)c56)cc4)c3)cc2C(F)(F)F)CC1`, the growth in assay [1] was 90%; in [2] it was 106%; in assay [10], 86.5%; in assay [4], 117%; in assay [5] it was 91.9%; in [6] it was 88.3%. The growth was 98.4% in [7], 31% in assay [8] and 67.4% in assay [9].

Consider `Cc1cccc2c3c(sc12)C(c1ccc(F)cc1)C(C#N)=C(/N=C/c1ccc(Cl)cc1)O3` (stereo not given), for which the growth in assay [1] was -5.29% (active); in assay [2] it was 47.8%; in [10], 25.5%; in [4] it was 106%; in assay [5] it was 25.7%; in assay [6], 33.9%. Also, the growth in assay [7] is -20.2% (active); in assay [9], 15.2%.

`O=C(NNc1nc2cc(F)ccc2n2c(CN3CCCC3)ccc12)c1cnccn1`: the growth in assay [1] is 46%; in assay [2], 7.62% (active); in assay [10], 21%; in assay [4], 40.2%; in assay [5] it was 13.3%; in [7] it was -1.87% (active). The growth was 6.67% (active) in assay [8] and 1.81% (active) in assay [9].
